Assay results as given in PubChem BioAssay AID489036 (National Center for Advancing Translational Sciences (NCATS), 2010).
Results filed as inconclusive are left out. Active and inactive are the calls of the source. Calls follow the shape of the dose curve; as a rule, active = well fitted inhibition curve with a large enough effect; inconclusive = small, poorly fitted or top-dose-only effect, or effect the other way; inactive = flat fitted curve, though single readings scatter.

Test: VP16 selectivity assay for inhibitors of ROR gamma transcriptional activity
From the text: NIH Molecular Libraries Probe Production Network [MLPCN] NIH Chemical Genomics Center [NCGC] MLPCN Grant: R03 DA026211-01 Assay Provider: Dan Littman, New York University Assay Overview: The retinoic acid-related orphan receptor (ROR) gamma is a transcription factor that has a central role in the differentiation of Th17 cells, a subset of T helper cells that secrete the inflammatory cytokines IL-17, IL-17F, and IL-22. Th17 cells have been implicated in graft versus host disease, autoimmune disease and asthma. ROR gamma is induced in naive T helper cells in the presence of TGF-beta combined with IL-6, IL-21, or IL-23, and thereafter directs the expression of the Th17 lineage cytokines. […] Small molecule inhibitors that inhibit components common to the RORgt and VP16 assays, such as the Gal4 DNA binding domain or the UAS luciferase reporter, will be active in both assays and thus scored as nonspecific.
Assay Protocol Summary: For screening, 600 cells in 4 uL/well were dispensed into white solid 1536-well plates (Grenier) using a solenoid-based dispenser. […] After addition of 1.5 uL Photinus luciferase detection reagent, the plates were incubated 10 min at ambient temperature and then read by an ViewLux (Perkin Elmer) to detect luminescence.

| SMILES | outcome |
| --- | --- |
| CO[C@H]1[C@@H](O)CC(OC2[C@@H](O)CC(OC3[C@@H](O)C[C@H](OC4CC[C@@]5(C)C(CCC6C5CC(O)[C@]5(C)[C@H](C7=CC(=O)OC7)CCC65O)C4)O[C@@H]3C)O[C@@H]2C)O[C@@H]1C (some centres not stated) | inactive |
| CC1OC(O[C@@H]2C(O)CC(O[C@@H]3C(O)C[C@@H](OC4CC[C@@]5(C)C6CC[C@]7(C)C(C8=CC(=O)OC8)C(O)C[C@@]7(O)[C@H]6CC[C@@H]5C4)OC3C)OC2C)CC(O)C1O (some centres not stated) | inactive |
